For nine compounds, outcome and AC50 results are on record in PubChem BioAssay (EPA / NIEHS).

Records with an inconclusive call do not appear. Calls of active or inactive are those of the source. Rule for the calls, unless noted: active = hit-call score of the fitted dose curve at least 0.9, where 1 is the maximum; inactive = score below 0.9.

In general, AC50 refers to the concentration giving half of the maximal activity seen.

Experiment [1] can be described thus: ATG_PBREM_CIS: Attagene CIS-FACTORIAL HepG2 Assay for human Phenobarbital-responsive Enhancer Module (PBREM) (AID 2282955). The following applies: HepG2 PBREM cis-reporter, Attagene multiplexed transcription; actives raise or lower the signal. An outline of the steps:
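Cells were transfected with cis-element reporter units and treated for 24 h, after which RNA was extracted and reporter transcripts measured by RT-PCR and capillary electrophoresis.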

Experiment [2] concerns the target Paired box protein Pax-6 (Homo sapiens) (UniProt P26367). The experiment can be described thus: ATG_Pax6_CIS: Attagene CIS-FACTORIAL HepG2 Assay for human Paired Box 6 (PAX6) (AID 2282956). The following applies: HepG2 CIS-FACTORIAL PAX6 reporter transcription, RNA readout; actives raise or lower the signal. The procedure, abridged:
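DMSO-referenced bidirectional fits of reporter mRNA fluorescence; HepG2 with transient cis-promoter MRTUs, 24 h post-dose, RT-PCR plus capillary electrophoresis detection.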

Experiment [3] is described as follows: ATG_PXRE_CIS: Attagene CIS-FACTORIAL HepG2 Assay for human Pregnane X Receptor Element (PXRE) (AID 2282957). The following applies: HepG2 Attagene CIS-FACTORIAL PXRE reporter, mRNA; actives raise or lower the signal. The procedure, abridged: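 After a 24 h chemical incubation, total RNA from transfected HepG2 cells was reverse-transcribed and reporter cDNA amplified, FAM-labeled, HpaI-digested and sized by capillary electrophoresis. DMSO served as baseline for bidirectional curve fitting.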

Experiment [4] in a line: ATG_PPRE_CIS: Attagene CIS-FACTORIAL HepG2 Assay for human Peroxisome Proliferator-activated Response Element (PPRE) (AID 2282958). The note with it: HepG2 PPRE cis-element reporter, Attagene transcription factor profiling; actives raise or lower the signal. An outline of the steps: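 In this cell-based multiplex, a PPRE cis element drives a reporter sequence in transiently transfected HepG2 cells. Following 24 h treatment, labeled cDNA amplicons are sized and quantified by capillary electrophoresis, with DMSO defining baseline.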

Experiment [5] is described as follows: ATG_Sox_CIS: Attagene CIS-FACTORIAL HepG2 Assay for human SRY-box transcription factor (SOX) (AID 2282960). The note with it: HepG2 Attagene cis-factorial SOX reporter, mRNA; actives raise or lower the signal. The procedure, abridged: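 Measures mRNA induction of a SOX1-associated reporter in HepG2 after 24 h dosing. Fluorescently labelled RT-PCR fragments are separated by capillary electrophoresis, and gain or loss relative to DMSO control is fitted.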

For experiment [6], the target named is Transcription factor Sp1 (Homo sapiens) (UniProt P08047). As to the kind of experiment: ATG_Sp1_CIS: Attagene CIS-FACTORIAL HepG2 Assay for human Specificity Protein 1 (Sp1) (AID 2282961). The note with it: HepG2 Sp1 cis-reporter transcription, actives raise or lower the signal. The procedure, abridged:
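Cells: HepG2, transiently transfected with cis-regulated multiplexed reporters. Exposure: 24 h. Detection: reporter transcripts amplified, fluorescently labeled, restriction-digested and sized by capillary electrophoresis. Analysis: bidirectional fit relative to DMSO.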

Experiment [7] in a line: ATG_SREBP_CIS: Attagene CIS-FACTORIAL HepG2 Assay for human Sterol Regulatory Element Binding (SREBP) (AID 2282962). The note with it: HepG2 Attagene cis-factorial SREBP reporter, mRNA; actives raise or lower the signal. The procedure, abridged: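 In this cis-format assay, HepG2 liver cells express reporters controlled by promoter elements responsive to native transcription factors. Exposure lasts 24 h; reporter mRNA fluorescence from capillary electrophoresis gives the signal, fitted bidirectionally against DMSO.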

The target in experiment [8] is Signal transducer and activator of transcription 3 (Homo sapiens) (UniProt P40763). As to the kind of experiment: ATG_STAT3_CIS: Attagene CIS-FACTORIAL HepG2 Assay for human Signal Transducer and Activator of Transcription 3 (STAT3) (AID 2282963). The note with it: HepG2, Attagene cis-factorial STAT3 reporter transcription; actives raise or lower the signal. The procedure, abridged: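 Readout: fluorescent reporter mRNA fragments resolved by capillary electrophoresis. Setup: HepG2 transfected with MRTUs reporting endogenous transcription-factor activity, dosed 24 h. Gain or loss of signal fitted bidirectionally against DMSO control.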

The nature of experiment [9]: ATG_TA_CIS: Attagene CIS-FACTORIAL HepG2 Assay for human TA Basal Promoter (AID 2282964). The note with it: HepG2 Attagene CIS-factorial TA basal promoter reporter; actives raise or lower the signal. The procedure, abridged: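 Read-out: fluorescent reporter-transcript fragments resolved by capillary electrophoresis after RT-PCR and HpaI digestion. Source: HepG2 cells carrying transiently transfected multi-reporter cis constructs, treated 24 h. Endpoint fitted bidirectionally relative to DMSO.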

The nature of experiment [10]: ATG_TCF_b_cat_CIS: Attagene CIS-FACTORIAL HepG2 Assay for human T-Cell-Factor with beta-catenin (TCF/b-cat) (AID 2282965). The note with it: HepG2 TCF/beta-catenin cis-reporter transcription, actives raise or lower the signal. An outline of the steps:
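HepG2, transient MRTU transfection, cis-element-driven reporters (endogenous TFs). 24 h compound exposure. Readout: reporter mRNA by RT-PCR + 6-FAM primer extension, HpaI digest, capillary electrophoresis. Gain/loss fit vs DMSO baseline.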

Experiment [11] can be described thus: ATG_TAL_CIS: Attagene CIS-FACTORIAL HepG2 Assay for human TAL Basal Promoter (AID 2282966).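 Note: background control endpoint measuring basal TAL promoter reporter mRNA not a specific factor.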 The note with it: HepG2 Attagene cis-factorial TAL promoter reporter; actives raise or lower the signal. An outline of the steps: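 Basal-promoter background-control endpoint from a multiplexed HepG2 reporter panel. Cells were exposed 24 h, then reporter mRNA was read by RT-PCR/CE fluorescence and fitted in both directions relative to DMSO.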

Experiment [12] can be described thus: ATG_TGFb_CIS: Attagene CIS-FACTORIAL HepG2 Assay for human Transforming Growth Factor (TGF) (AID 2282967). The following applies: HepG2 Attagene CIS TGFb reporter, mRNA transcription; actives raise or lower the signal. An outline of the steps:
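Transient MRTU transfection of HepG2 (FuGene 6). Dose 24 h. TriZol RNA, oligo(dT) RT, PCR, 6-FAM primer extension, HpaI cut, CE. Bidirectional fit, DMSO = baseline.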

A short description of experiment [13]: ATG_VDRE_CIS: Attagene CIS-FACTORIAL HepG2 Assay for human Vitamin D Receptor Element (VDRE) (AID 2282968). The following applies: HepG2 VDRE cis-reporter transcription, actives raise or lower the signal. The procedure, abridged:
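Transient MRTU transfection of HepG2, 24 h compound exposure. Readout: reporter transcripts via RT-PCR and capillary electrophoresis, fluorescence. Bidirectional fit vs DMSO.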

Experiment [14] deals with Estrogen receptor (Homo sapiens) (UniProt P03372). The experiment can be described thus: ATG_ERa_TRANS: Attagene TRANS-FACTORIAL HepG2 Assay for human Estrogen Receptor alpha (ERa) (AID 2282970; active = hit-call score of the fitted dose curve at least 0.9, where 1 is the maximum). The note with it: HepG2 Attagene TRANS ERa GAL4 reporter, mRNA. The procedure, abridged:
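Gal4-fusion ERa transactivation, measured as reporter transcript level in transiently transfected HepG2 cells. Exposure 24 h; RT-PCR plus capillary electrophoresis with fluorescence detection.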

Experiment [15] concerns the target X-box-binding protein 1 (Homo sapiens) (UniProt P17861). As to the kind of experiment: ATG_Xbp1_CIS: Attagene CIS-FACTORIAL HepG2 Assay for human X-box Binding Protein 1 (XBP1) (AID 2282972). The following applies: HepG2 XBP1 cis-element reporter, Attagene multiplex; actives raise or lower the signal. The procedure, abridged:
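Changes in reporter transcript abundance, read by RT-PCR and capillary electrophoresis, reflect endogenous transcription factor activity. Transfected HepG2 cells received compound for 24 hours; DMSO defined baseline for bidirectional analysis.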

The nature of experiment [16]: ATG_M_19_TRANS: Attagene TRANS-FACTORIAL HepG2 Assay for M19 Transcription Factor (Internal Marker) (AID 2282974; active = hit-call score of the fitted dose curve at least 0.9, where 1 is the maximum). The following applies: HepG2 Attagene TRANS-FACTORIAL M19 internal marker reporter. The procedure, abridged:
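Reporter mRNA induction was measured in transfected HepG2 cells 24 h after dosing. Endpoint fitted upward relative to DMSO and serves as a background control within the multiplexed TRANS panel.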

The nature of experiment [17]: ATG_GAL4_TRANS: Attagene TRANS-FACTORIAL HepG2 Assay for GAL4 (Internal Marker) (AID 2282976; active = hit-call score of the fitted dose curve at least 0.9, where 1 is the maximum). The following applies: HepG2 Attagene TRANS GAL4 internal marker reporter. An outline of the steps: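 Background-control readout: GAL4-UAS reporter transcript in transiently transfected HepG2 cells after 24 h compound exposure. Measured by RT-PCR, 6-FAM primer extension, HpaI digest and capillary electrophoresis; gain-of-signal fit versus DMSO.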

Experiment [18] has as its target Nuclear receptor subfamily 1 group I member 3 (Homo sapiens) (UniProt Q14994). As to the kind of experiment: ATG_CAR_TRANS: Attagene TRANS-FACTORIAL HepG2 Assay for human Constitutive Androstane Receptor (CAR) (AID 2282969; active = hit-call score of the fitted dose curve at least 0.9, where 1 is the maximum;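 note: activators raise reporter mRNA above DMSO so AC50 marks induction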). The note with it: HepG2 Attagene TRANS-FACTORIAL CAR reporter. The procedure, abridged:
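Transiently transfected HepG2, multiplex TRANS reporters (CAR-Gal4 chimera driving GAL4-UAS reporter). 24 h dosing. Readout: reporter transcript by RT-PCR + capillary electrophoresis, fluorescence intensity; positive direction vs DMSO.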

The nature of experiment [19]: ATG_RORE_CIS: Attagene CIS-FACTORIAL HepG2 Assay for human RAR-related Orphan Receptor Element (RORE) (AID 2282959). The following applies: HepG2 Attagene cis-factorial RORE reporter, mRNA; actives raise or lower the signal. An outline of the steps:
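Endogenous factor activity at a cis response element is read as reporter transcript levels in HepG2 cells, 24 h post-dose. Transcripts are quantified by RT-PCR with capillary electrophoresis, and data fitted in both directions against DMSO.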

Signal transducer and activator of transcription 3 (Homo sapiens), sequence (P40763 whole entry, looked up, the tested form may be a part): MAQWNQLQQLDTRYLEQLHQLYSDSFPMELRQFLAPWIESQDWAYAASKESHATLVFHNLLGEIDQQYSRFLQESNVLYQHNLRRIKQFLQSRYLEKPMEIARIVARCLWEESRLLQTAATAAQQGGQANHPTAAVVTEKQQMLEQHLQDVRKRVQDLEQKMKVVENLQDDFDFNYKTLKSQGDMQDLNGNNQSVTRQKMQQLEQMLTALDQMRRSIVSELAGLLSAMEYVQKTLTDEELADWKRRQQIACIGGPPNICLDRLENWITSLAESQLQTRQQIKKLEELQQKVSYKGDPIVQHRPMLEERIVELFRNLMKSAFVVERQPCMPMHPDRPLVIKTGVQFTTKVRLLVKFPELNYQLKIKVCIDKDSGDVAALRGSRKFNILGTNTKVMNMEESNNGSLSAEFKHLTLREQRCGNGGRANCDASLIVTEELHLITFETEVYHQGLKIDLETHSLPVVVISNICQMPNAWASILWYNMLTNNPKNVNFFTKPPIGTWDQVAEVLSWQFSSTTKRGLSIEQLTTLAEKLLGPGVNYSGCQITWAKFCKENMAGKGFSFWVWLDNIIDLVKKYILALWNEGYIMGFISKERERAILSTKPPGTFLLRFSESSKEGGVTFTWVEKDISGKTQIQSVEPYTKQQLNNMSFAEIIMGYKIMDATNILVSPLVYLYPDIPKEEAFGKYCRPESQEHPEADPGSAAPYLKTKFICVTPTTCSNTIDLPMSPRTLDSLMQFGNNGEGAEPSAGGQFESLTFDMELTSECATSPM
X-box-binding protein 1 (Homo sapiens), sequence (P17861 whole entry, looked up): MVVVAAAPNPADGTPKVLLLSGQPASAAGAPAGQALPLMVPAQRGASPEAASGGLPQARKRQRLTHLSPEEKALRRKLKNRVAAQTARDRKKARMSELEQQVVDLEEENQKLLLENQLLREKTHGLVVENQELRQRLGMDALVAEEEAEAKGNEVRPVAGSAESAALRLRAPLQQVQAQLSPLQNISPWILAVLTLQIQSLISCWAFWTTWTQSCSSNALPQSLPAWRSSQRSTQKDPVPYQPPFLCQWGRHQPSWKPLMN
Estrogen receptor (Homo sapiens), sequence (P03372 whole entry, looked up, the tested form may be a part): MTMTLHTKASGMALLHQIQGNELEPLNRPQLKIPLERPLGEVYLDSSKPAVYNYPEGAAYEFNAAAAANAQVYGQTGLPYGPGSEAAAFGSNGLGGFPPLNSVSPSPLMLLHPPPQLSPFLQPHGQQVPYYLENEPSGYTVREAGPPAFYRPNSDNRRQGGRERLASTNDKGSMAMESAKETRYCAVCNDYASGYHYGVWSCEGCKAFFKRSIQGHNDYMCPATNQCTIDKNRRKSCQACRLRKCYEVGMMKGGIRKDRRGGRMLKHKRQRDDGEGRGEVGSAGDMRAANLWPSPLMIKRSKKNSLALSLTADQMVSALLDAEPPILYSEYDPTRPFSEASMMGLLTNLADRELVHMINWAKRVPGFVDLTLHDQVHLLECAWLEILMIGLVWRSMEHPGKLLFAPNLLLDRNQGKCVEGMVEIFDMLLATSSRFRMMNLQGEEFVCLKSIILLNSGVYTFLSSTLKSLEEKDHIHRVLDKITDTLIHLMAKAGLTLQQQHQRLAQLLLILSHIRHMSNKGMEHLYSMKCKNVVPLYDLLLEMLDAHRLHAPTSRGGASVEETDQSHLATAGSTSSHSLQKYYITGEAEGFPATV
Transcription factor Sp1 (Homo sapiens), sequence (P08047 whole entry, looked up): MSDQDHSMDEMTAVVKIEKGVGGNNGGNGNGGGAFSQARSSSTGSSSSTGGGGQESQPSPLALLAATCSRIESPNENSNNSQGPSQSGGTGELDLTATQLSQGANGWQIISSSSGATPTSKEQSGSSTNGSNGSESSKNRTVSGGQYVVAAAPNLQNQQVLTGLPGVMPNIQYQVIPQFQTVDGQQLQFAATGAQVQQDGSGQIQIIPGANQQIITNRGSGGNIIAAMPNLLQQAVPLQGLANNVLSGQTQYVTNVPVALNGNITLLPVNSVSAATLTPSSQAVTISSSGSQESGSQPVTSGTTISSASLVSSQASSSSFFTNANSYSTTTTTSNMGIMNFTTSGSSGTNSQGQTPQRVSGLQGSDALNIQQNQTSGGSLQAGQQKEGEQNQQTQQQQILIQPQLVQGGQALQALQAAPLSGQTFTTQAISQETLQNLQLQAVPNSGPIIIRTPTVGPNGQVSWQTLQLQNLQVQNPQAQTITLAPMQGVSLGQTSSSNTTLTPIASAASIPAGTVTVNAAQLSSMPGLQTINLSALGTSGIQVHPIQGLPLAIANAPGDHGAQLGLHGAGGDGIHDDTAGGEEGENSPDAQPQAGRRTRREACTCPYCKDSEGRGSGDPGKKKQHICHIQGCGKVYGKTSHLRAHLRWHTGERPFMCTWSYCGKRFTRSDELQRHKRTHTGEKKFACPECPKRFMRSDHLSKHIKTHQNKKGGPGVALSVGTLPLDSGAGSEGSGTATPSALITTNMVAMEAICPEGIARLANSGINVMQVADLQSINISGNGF
Paired box protein Pax-6 (Homo sapiens), sequence (P26367 whole entry, looked up): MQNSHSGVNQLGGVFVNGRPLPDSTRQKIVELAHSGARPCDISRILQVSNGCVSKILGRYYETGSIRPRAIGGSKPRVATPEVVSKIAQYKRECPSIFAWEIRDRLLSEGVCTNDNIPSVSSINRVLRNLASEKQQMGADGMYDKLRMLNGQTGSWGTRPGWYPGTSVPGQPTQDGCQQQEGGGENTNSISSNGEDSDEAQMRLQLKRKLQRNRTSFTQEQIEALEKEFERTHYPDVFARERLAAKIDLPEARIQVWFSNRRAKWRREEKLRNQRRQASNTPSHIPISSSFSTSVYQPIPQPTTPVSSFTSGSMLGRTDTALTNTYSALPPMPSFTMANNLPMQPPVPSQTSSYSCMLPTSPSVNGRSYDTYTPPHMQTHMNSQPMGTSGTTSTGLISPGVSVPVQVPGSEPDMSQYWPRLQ
Nuclear receptor subfamily 1 group I member 3 (Homo sapiens), sequence (Q14994 whole entry, looked up, the tested form may be a part): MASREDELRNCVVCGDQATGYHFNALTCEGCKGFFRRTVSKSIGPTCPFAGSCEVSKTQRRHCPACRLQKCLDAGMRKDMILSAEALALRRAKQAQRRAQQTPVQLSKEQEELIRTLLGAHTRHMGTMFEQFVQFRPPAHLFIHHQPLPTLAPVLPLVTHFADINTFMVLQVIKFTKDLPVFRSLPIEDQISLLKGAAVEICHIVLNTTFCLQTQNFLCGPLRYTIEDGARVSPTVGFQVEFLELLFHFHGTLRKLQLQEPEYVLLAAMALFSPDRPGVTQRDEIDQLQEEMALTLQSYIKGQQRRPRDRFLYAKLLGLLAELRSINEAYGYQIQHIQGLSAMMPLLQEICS

As for `CCCCCCCCCC(C)=O`, the outcome in experiment [1], in [2], in experiment [3], in experiment [4], in experiment [5] and in [6] was inactive. Also, the outcome in [7], in experiment [8], in experiment [9], in experiment [10], in experiment [11] and in experiment [12] was inactive. The call in experiment [13], in [14], in experiment [15], in [16] and in [17] was inactive.

`CCOC(=O)CC(=O)c1ccccc1`: the result in experiment [1], in [2], in [4], in experiment [5], in experiment [6] and in experiment [7] was inactive. Besides, the call in [8], in experiment [9], in experiment [10], in experiment [11], in experiment [12] and in experiment [13] was inactive. In addition, the compound was classed as inactive in [18], in experiment [15], in experiment [16] and in experiment [17]. Also, the AC50 in experiment [3] is 10.4 µM (active).

Turning to `CC(=O)CCC1=C(C)CCCC1(C)C`, the result in experiment [1], in experiment [2], in experiment [4], in experiment [6], in [7] and in [8] was inactive. The call in experiment [9], in experiment [10], in experiment [11], in experiment [12], in experiment [13] and in [18] was inactive. In addition, the call in experiment [15] and in experiment [16] was inactive. The results for the AC50 in [3] and in experiment [14] were 4.36 µM (active) and 13 µM (active), respectively.

In the case of `C=C[Si](OCCOC)(OCCOC)OCCOC`, the result in experiment [1], in experiment [2], in [4], in [5], in experiment [6] and in experiment [7] was inactive. Besides, the outcome in [8], in experiment [9], in experiment [10], in experiment [11], in experiment [12] and in experiment [14] was inactive. Moreover, the result in [15], in experiment [16] and in experiment [17] was inactive. Also, in experiment [3], the AC50 was 1.74 µM (active).

Turning to `O=C(O)C(F)(F)C(F)(F)C(F)(F)C(F)(F)C(=O)O`, the result in experiment [1], in experiment [2], in experiment [3], in experiment [4], in experiment [19] and in [6] was inactive. Besides, the compound was called inactive in [7], in [8], in experiment [10], in experiment [11], in experiment [12] and in experiment [13]. Also, the result in [14], in experiment [15] and in experiment [17] was inactive.

`O=C(O)CC(C(=O)O)S(=O)(=O)O` (centres undefined): the result in [1], in experiment [2], in experiment [3], in [4], in experiment [19] and in [5] was inactive. Besides, the compound was called inactive in experiment [6], in experiment [7], in [9], in experiment [10], in [11] and in experiment [13]. Also, the call in [15], in [16] and in experiment [17] was inactive.

As for `CC=C(C)C(C)=O`, the result in [1], in [2], in [4], in [5], in experiment [6] and in experiment [7] was inactive. The outcome in experiment [9], in experiment [10], in [11], in [12], in experiment [15] and in [17] was inactive. Also, the AC50 in experiment [3] was 8.49 µM (active).

For the compound `O=C(Cl)c1c(Cl)c(Cl)c(C(=O)Cl)c(Cl)c1Cl`, the result in experiment [1], in experiment [2], in [4], in [5], in experiment [6] and in experiment [7] was inactive. Further, the compound was classed as inactive in experiment [9], in [10], in [11], in [14], in experiment [15] and in experiment [17]. Further, the AC50 is 27.9 µM (active) in experiment [3] and 0.74 µM (active) in [12].

`CC1OC(=O)C(C)OC1=O` (centres undefined): the outcome in experiment [1], in experiment [2], in experiment [3], in [4], in [5] and in experiment [6] was inactive. For the same compound, the compound was called inactive in experiment [7], in experiment [8], in experiment [9], in experiment [10], in experiment [11] and in experiment [12]. For the same compound, the result in experiment [13], in experiment [14], in [15] and in [17] was inactive.
